# In the supplement of paper PMC3334620:
# In all, about 33,000 sequences were measured (“E-score (-0.5 to 0.5)”: median about -0.016, highest 2% from about 0.32 on). The entries come from a sample that favours the highest values as a whole.
# Target: T1, Stp1 (UniProt B3LFK1)
# T1 sequence: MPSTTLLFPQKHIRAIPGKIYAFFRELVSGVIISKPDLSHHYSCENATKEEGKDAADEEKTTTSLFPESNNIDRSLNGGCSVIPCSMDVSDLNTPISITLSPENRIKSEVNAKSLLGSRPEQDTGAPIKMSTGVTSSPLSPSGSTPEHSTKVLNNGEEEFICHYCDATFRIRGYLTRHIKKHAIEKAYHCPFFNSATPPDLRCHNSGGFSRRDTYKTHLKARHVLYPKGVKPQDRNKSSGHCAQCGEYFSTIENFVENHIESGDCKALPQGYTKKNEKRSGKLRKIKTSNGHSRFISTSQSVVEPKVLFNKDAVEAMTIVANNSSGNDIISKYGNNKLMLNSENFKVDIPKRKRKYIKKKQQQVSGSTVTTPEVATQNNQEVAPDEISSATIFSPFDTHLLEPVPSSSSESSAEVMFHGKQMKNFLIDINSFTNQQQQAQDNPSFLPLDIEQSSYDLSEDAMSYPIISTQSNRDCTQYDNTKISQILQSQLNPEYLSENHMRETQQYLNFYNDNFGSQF
# Assay: PBM E-score (8-mer binding enrichment) (E-score (-0.5 to 0.5)); higher = stronger / more preferred TF binding
# Settings: protein concentration: 200 nM; construct: GST-full length
# Protocol: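 Universal 'all 10-mer' protein binding microarrays (Agilent AMADID 015681) probed with GST-tagged S. cerevisiae TFs (full-length or DBD) made by in vitro transcription/translation (PURExpress), about 100-200 nM. Bound TF was detected with fluorescent anti-GST. Each ungapped 8-mer (which stands for itself and its reverse complement) is scored by the PBM enrichment score (E-score), a modified Wilcoxon-Mann-Whitney statistic from -0.5 to +0.5, computed with the Universal PBM Analysis Suite. Scale: above 0.35 generally sequence-specific binding.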
row,Sequence,PBM E-score
1,GATAGGGC,0.0849
2,CAGGTTGA,-0.216
3,TCTCAACA,0.0271
4,GGGCTGAC,-0.134
5,AGGAGGAT,-0.107
6,AGCGGGGC,0.0451
7,ATCCTAGC,-0.102
8,CTGCGGCA,0.422
9,ACACACGT,0.0897
10,GCTGTTGA,0.169
11,AGCCGCAC,0.42
12,AGCTACTG,-0.229
13,CCGAGCCA,-0.0385
14,CGTACGCC,0.233
15,ACGGCCCT,0.275
16,AGGCACAA,0.288
17,ACCGTATA,-0.0953
18,GCGCTGCA,0.232
19,CAAGACCA,-0.15
20,CGCCTCTC,0.0325
21,GTTCAAAA,0.185
22,CTGCTGCA,-0.169
23,CATATGGG,-0.035
24,GGCTTGGA,-0.128
25,CGCGCGAC,0.12

row,Sequence,PBM E-score
1,CCCGCAGA,0.06
2,CCGCGGCA,0.441
3,AACGCCCC,0.213
4,GGAATTGA,0.0238
5,AGTGCGGC,0.379
6,ACCATCCG,-0.144
7,GTAACTAA,0.0925
8,CGCCTCGA,0.205
9,CTCGCCGA,-0.0672
10,CTTATAGC,-0.0511
11,AATCGCCG,0.431
12,GTCACGGA,-0.0129
13,AAAGTGCC,0.201
14,ACGGCTGC,0.289
15,AGCGCGGA,0.0636
16,GAACTCCA,-0.0707
17,AGGCCGTC,-0.0198
18,CTCGGGGC,-0.163
19,ACGCGCCT,0.34
20,ACACGGCG,0.488
21,GCCCTACA,0.0881
22,ACGGCGCT,0.481
23,GCACGGCC,0.415
24,AGGCAATC,0.114
25,CGCGGTAG,0.0224

row,Sequence,PBM E-score
1,ACGCCGTG,0.485
2,ACCGCGCT,0.077
3,ATGCCACA,0.243
4,CCCGTCTA,-0.0264
5,TAGCTGAA,-0.0818
6,ACCGTGTA,0.0338
7,AGTATTCG,0.0476
8,TACACGCA,-0.204
9,CCGAGGCC,-0.22
10,CCACCCAC,0.0467
11,AGCGCGCC,0.196
12,AGGTGCCA,-0.0228
13,ATACCGCC,0.1
14,GCATAGAA,0.133
15,GACGCGCA,-0.105
16,CACGCGCC,0.291
17,GACTATCC,-0.178
18,GAGATATC,0.0576
19,CCAAGGCG,0.341
20,AATGTGCG,0.18
21,AGACGGCA,0.449
22,ATGCGAAC,-0.103
23,CATACTTC,-0.12
24,AAAGTTAA,0.102
25,CCGCCGTA,0.42

row,Sequence,PBM E-score
1,CTCTACCA,-0.0433
2,GAAGCGGA,-0.0314
3,ACAAACGC,0.252
4,AGACGGAA,0.106
5,CCTACTGC,0.107
6,CAGCGCTA,0.0165
7,AGCCGCCC,0.11
8,GCCGCGAA,0.159
9,AGACGGCG,0.463
10,CAGGGCAC,0.355
11,CACACTCA,0.0928
12,GAAATGCC,0.358
13,GCTTGCCA,-0.0643
14,ACTCCAGG,-0.175
15,TATGCGGA,0.207
16,AATAAATA,0.35
17,TACACACA,0.202
18,ATCCGCGG,0.13
19,ACCCGTGA,-0.0351
20,AGCCAAAG,-0.00729
21,ATAGTTCG,0.0223
22,CCCGCTCC,-0.241
23,CATTTTGG,0.114
24,CCCGCACG,0.222
25,TAAGATTA,0.0404

row,Sequence,PBM E-score
1,ACGAGCCA,-0.0521
2,AGACAAAG,0.00552
3,GAGACGGA,0.065
4,GCTACTGA,-0.0112
5,GTACGGTA,0.147
6,ACGCGGCG,0.488
7,CACGATAC,-0.0326
8,CCGTGCAA,0.325
9,AGCGGCCT,0.0372
10,GTGTAGCA,-0.202
11,CGTACGGC,0.482
12,AGCGGCGC,0.452
13,CTACCGCA,0.0499
14,AAGCCGGA,0.0672
15,AGGCGCAG,0.188
16,ACACGGGT,0.202
17,GCGGCACA,0.463
18,CGCGGCCA,0.269
19,ACGCGGTG,0.0603
20,GAAGTGCC,0.309
21,CGGCAACC,0.266
22,CGCAAAGC,0.126
23,ACACGGCC,0.344
24,GCGGCTAA,0.304
25,GATCCTAC,-0.1

row,Sequence,PBM E-score
1,ATCACGGC,0.351
2,GCGCTCGA,0.0767
3,CTTGCCTC,0.0687
4,AGGGCTAG,-0.207
5,CCCGCCGG,-0.213
6,ACTGCCGC,0.412
7,CAAGAGCC,0.21
8,GATGGTCC,-0.219
9,ACAAGGCG,0.38
10,CGAGCTAG,-0.0273
11,TATTGAGA,0.0944
12,ATACACTG,0.0725
13,CGATAGGC,0.135
14,AACTAACC,0.117
15,CGCGCCGC,0.483
16,CCAGAACC,-0.154
17,CGCCTTAC,0.405
18,AAACGCTT,-0.0887
19,CGACAGCC,-0.0511
20,ACCGGCGT,0.0951
21,GAATTCTC,0.0702
22,CCGGCACA,0.106
23,CGGCATCC,0.353
24,GGCACCAA,0.393
25,TATCAGAA,0.22

row,Sequence,PBM E-score
1,GCATGGCA,0.375
2,AACGCATG,-0.0148
3,TATGGCGA,0.0899
4,GCACGTGA,0.135
5,AACGCCTT,0.328
6,TGCGGCCA,0.233
7,CGCCGTGA,0.376
8,TAGATCAA,-0.00316
9,TCGGCGCA,0.243
10,GAAAACGC,0.119
11,CCCGGCTC,-0.238
12,AGACGGCC,0.121
13,GGGCATGA,-0.0369
14,CTTGCTCC,-0.0209
15,CGGCATGC,0.338
16,ATGCCTTG,0.274
17,GCGCCTAC,0.35
18,CGATGCCA,0.105
19,CGCGCAAA,0.198
20,ATGCCATA,0.117
21,CGCGCCCC,0.209
22,GAAAAGCC,0.0718
23,CGATAATC,-0.128
